Measured values taken from PubChem BioAssay AID1851 (National Center for Advancing Translational Sciences (NCATS), 2009).
Among all 16,000 compounds or so, about 5,100 (32%) were called active. Another 25% or so got no clear call; they are omitted. This is one part of the list. Values without a mark were called inactive. Calls come from the whole dose curve; as a rule, active = well fitted curve in the direction sought with a large enough effect; inconclusive = small, poorly fitted or top-dose-only effect, or effect the other way; inactive = no such curve, though single readings can be large or run the other way.

molecular target: Cytochrome P450 3A4 (Homo sapiens) (UniProt P08684); assay: Cytochrome panel assay with activity outcomes; conditions: recombinant CYP, pro-luciferin dealkylation, luminescence, p450-cyp3a4; series mostly up to 57.1 µM; activity, negative = inhibition: at the top concentration
% is set by controls: 0 for no effect and ±100 for the full control effect.

Cytochrome P450 3A4 (Homo sapiens), sequence (P08684 whole entry, looked up): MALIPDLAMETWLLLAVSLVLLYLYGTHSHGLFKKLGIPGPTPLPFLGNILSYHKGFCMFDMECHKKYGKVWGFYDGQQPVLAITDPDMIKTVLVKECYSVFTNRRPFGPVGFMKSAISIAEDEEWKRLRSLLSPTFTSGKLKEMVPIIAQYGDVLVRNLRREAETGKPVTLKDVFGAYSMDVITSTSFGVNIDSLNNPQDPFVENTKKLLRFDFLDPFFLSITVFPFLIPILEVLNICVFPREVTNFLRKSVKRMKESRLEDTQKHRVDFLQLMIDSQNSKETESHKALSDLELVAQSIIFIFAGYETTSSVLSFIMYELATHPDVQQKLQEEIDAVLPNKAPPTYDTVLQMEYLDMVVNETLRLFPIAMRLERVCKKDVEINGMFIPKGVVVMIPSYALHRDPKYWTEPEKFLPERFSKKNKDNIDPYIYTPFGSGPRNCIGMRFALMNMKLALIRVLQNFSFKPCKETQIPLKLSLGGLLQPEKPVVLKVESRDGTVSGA

Row | SMILES | AC50 | activity, negative = inhibition
1 | Fc1ccc(Nc2ncncc2-c2ccccc2C(F)(F)F)cc1 | 0.398 µM (active) | –
2 | COc1ccc2cc3cc(C(=O)NCCN4CCN(c5ccccc5F)CC4)oc3nc2c1 | 14.1 µM (active) | –
3 | O=C1c2ccccc2C(=O)N1CC1CCCO1 (stereo unspecified) | – | -1.63%
4 | Cc1c(NC(=S)/C=C2\N(C)c3ccccc3C2(C)C)c(=O)n(-c2ccccc2)n1C | 5.62 µM (active) | –
5 | Clc1ccc2c(NCCNc3ccnc4cc(Cl)ccc34)ccnc2c1 | – | 4.32% [at 11.4 µM]
6 | COc1ccc(O[C@H]2C=C[C@@H](c3ccccc3)O[C@@H]2CO/N=C(\C)CCN2CCCc3nc(C)c(C)cc32)cc1 | 3.16 µM (active) | –
7 | CC(O)CN(CCC(N)=O)CCC(N)=O (stereo unspecified) | – | 2.63%
8 | COC(=O)/C=C\CCc1coc(/C=C\CNC(=O)OC)n1 | – | -19.3% [at 11.4 µM]
9 | Nc1nnc(SCCOc2cccc(Br)c2)s1 | 12.6 µM (active) | –
10 | COc1ccccc1N1CCN(CCCCNC(=O)c2ccc(-c3ccc(C(C)=O)cc3)cc2)CC1 | – | -14.3%
11 | O=C(O)C1CCCCC1C(=O)Nc1cc(Cl)ccc1Cl (stereo unspecified) | – | 16%
12 | O=C(O)c1ccccc1C(=O)Nc1cc2c(cc1Br)-c1ccccc1C2=O | – | -24.8% [at 11.4 µM]
13 | CCOCC(=O)Nc1cc(C(=O)Nc2ccccc2)ccc1Cl | – | -4.26% [at 2.29 µM]
14 | COc1ccc(N2CC(C(=O)Nc3cc(C)on3)CC2=O)cc1 (stereo unspecified) | – | -17.7%
15 | CC1Cc2ccccc2N1C(=O)CN1C(=O)COc2ccccc21 (stereo unspecified) | – | -6.97% [at 2.29 µM]
16 | CCCCn1c(NCc2ccccc2NS(=O)(=O)c2ccc(C)cc2)nc2ccccc21 | 3.55 µM (active) | –
17 | FC(F)(F)c1cc(CN2CC3(CCNCC3)C2)cc(C(F)(F)F)c1 | – | -20.6%
18 | COc1ccc(CCNC(=O)C2CCCN(Cc3nc(-c4cccc(Cl)c4)oc3C)C2)cc1OC (stereo unspecified) | 2 µM (active) | –
19 | Cc1ccccc1NC(=O)CSc1nnc(-c2ccccc2)n1-c1ccccc1 | 3.55 µM (active) | –
20 | COc1ccc2[nH]cc(CCNc3ncnc4ccc(-c5c(C)noc5C)cc34)c2c1 | 3.16 µM (active) | –
21 | CCNc1ncc2nc(C)c(=O)n(Cc3cccc(OC)c3)c2n1 | 7.94 µM (active) | –

Row | SMILES | AC50 | activity, negative = inhibition
22 | CCCCOc1ccc(CN2CCC(O)CC2)cc1 | – | 10.8%
23 | CC1CCCC(n2c(=S)[nH]c3ccccc3c2=O)C1C (stereo unspecified) | 7.94 µM (active) | –
24 | COc1ccc(CNC(=O)c2cnc(C)cn2)cc1 | 2 µM (active) | –
25 | NC(=O)/C(=N\OC(=O)c1ccco1)c1nc(-c2ccc(Br)cc2)cs1 | – | -10.3%
26 | Cn1nnnc1SCc1ccc(C(=O)Nc2ccc(Br)cc2)cc1 | – | -23%
27 | Cc1cccc(OCCCC(=O)Nc2ccccc2C(F)(F)F)c1 | 14.1 µM (active) | –
28 | CO[C@@H]1COC(=O)C/C=C\[C@H](C)[C@H](OC)COC(=O)[C@H]2CCCN2C(=O)C/C=C\[C@H]1C | – | -14.8% [at 11.4 µM]
29 | C#CCSc1nc(Cc2ccc(Cl)cc2)nc2ccccc12 | 15.8 µM (active) | –
30 | COc1ccccc1-c1cc(Nc2ccc(F)cc2)ncn1 | – | -29.9%
31 | Cc1ccc(S(=O)(=O)N=Nc2c(O)[nH]c3cc(O)c(C(=O)O)cc23)cc1 | – | -1.68% [at 11.4 µM]
32 | O=C(/C=C\c1ccc(O)c(O)c1)O[C@@H](Cc1ccc(O)c(O)c1)C(=O)O | – | -7.45%
33 | COc1ccccc1-c1cncnc1NCc1ccccc1 | 0.251 µM (active) | –
34 | CS(=O)(=O)N1CCC2(CCCN(C(c3ccccc3)c3ccccc3)C2)CC1 | 3.98 µM (active) | –
35 | Cc1ccc(/C=C2\SC(=S)N(CCCC(=O)Nc3ccccn3)C2=O)cc1 | – | -14.5% [at 2.29 µM]
36 | COC(=O)C1CC1C(NC(=O)[C@@H]1CCCN1)c1ccccc1 (stereo partly specified) | 12.6 µM (active) | –
37 | CCOC(=O)c1sc(NS(=O)(=O)c2ccccc2)nc1C | – | -13.8%
38 | COc1ccc(-n2cccc2C=O)cc1OC | – | -5.8%
39 | Cn1c(Sc2ccc(-c3cccnc3)n2C)ccc1-c1cccnc1 | 0.631 µM (active) | –
40 | COc1ccc(CNc2ncncc2-c2cccc(C#N)c2)c(OC)c1 | 0.316 µM (active) | –
41 | CN1C(=O)/C(=C\c2ccccc2)Sc2ccc(C(=O)N3CCN(c4ccccn4)CC3)cc21 | 14.1 µM (active) | –
42 | CNc1nc(-c2ccccc2Cl)nc2ccccc12 | 25.1 µM (active) | –

Row | SMILES | AC50 | activity, negative = inhibition
43 | O=c1cc(-c2ccccc2)oc2cc(O)c(O)c(O)c12 | 31.6 µM (active) | –
44 | COc1cccc(C2C3(C#N)C(N)=NC(OC)(OC)C23C#N)c1 (stereo unspecified) | – | -16.8% [at 2.29 µM]
45 | COc1ccc2nc(N3CCCC(C(=O)NCCCN4CCN(C)CC4)C3)sc2c1 (stereo unspecified) | – | -20.9%
46 | O=C(CCc1ccccc1)NNC(=O)c1ccco1 | – | -9.25%
47 | Cc1ccccc1/C=C1\OC(=O)c2ccccc21 | – | -28.4%
48 | CCn1c2ccccc2c2cnc(N=CN(C)C)c(C#N)c21 | 7.94 µM (active) | –
49 | Cc1nnc(NC(=O)c2cccc(NC(=O)C(C)C)c2)s1 | – | 1.57%
50 | Clc1ccc2oc(-c3cccnc3)nc2c1 | – | -3.98%
51 | COC(=O)c1cc(Br)c(=O)n(CCc2ccc(O)cc2)c1 | 15.8 µM (active) | –
52 | CCC(Sc1ncccc1C(=O)O)C(=O)N1CCOCC1 (stereo unspecified) | – | 3.75%
53 | CO[C@@H]1COC(=O)[C@H](COCc2ccccc2)NC(=O)C/C=C\[C@@H](C)[C@H](OC)COC(=O)[C@H](COCc2ccccc2)NC(=O)C/C=C\[C@H]1C | – | -6.81% [at 11.4 µM]
54 | CC(C)CC(=O)Nc1ccccc1-c1nnn(CC(=O)N2CCc3ccccc3C2)n1 | – | -9.5%
55 | O=c1cnc2cncnc2n1Cc1ccccc1Cl | – | -25.7%
56 | COc1ccc(NC(=O)CCNS(=O)(=O)c2ccc3c(c2)CCC(=O)N3)cc1 | 15.8 µM (active) | –
57 | Cc1cc2nnc(SCC(=O)OC(C)C)n2c2ccccc12 | – | -9.9%
58 | COc1ccc(NC(=O)N2CCC3(CC2)CCN(S(C)(=O)=O)CC3)cc1 | – | -21.9%
59 | CO[C@H]1COC(=O)C/C=C\[C@@H](C)COC(=O)[C@H]2CCCN2C(=O)C/C=C\[C@H]1C | – | -22.4% [at 11.4 µM]
60 | Nc1ncnc2c1ncn2[C@H]1O[C@@H](C(=O)OCCO)[C@@H](O)[C@H]1O | – | -12.9% [at 11.4 µM]
61 | CC(=O)[C@H](C(=N)C#N)C(=O)Nc1ccccc1 | – | 3.78% [at 11.4 µM]
